Laboratory results as given in PubChem BioAssay (Tox21).
Inconclusive results are not listed. Values without a mark were called inactive. Calls of active or inactive are those of the source. Calls follow the shape of the dose curve; as a rule, active = well fitted activation curve with a large enough effect in the repeat runs; inconclusive = weak or mixed curves; inactive = flat fitted curve, though single readings scatter.
% is scaled to controls: 0 for no effect and ±100 for the full control effect.

Experiment: A CellTox Green Cytotoxicity Assay to monitor cytotoxicity in HEK293 cells - 16 hour (AID 1224888); also: nearly all actives have a fitted effect of over 35% in size
Details: CellTox Green fluorescence; series mostly up to 76.8 µM; activity change: at the top concentration
Summary of the method: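 HEK293 cells, 600/well, were preincubated 5 hours and then exposed to compounds at 37 C for up to 40 hours. A cell-impermeant cyanine dye staining dead-cell DNA was read by fluorescence at 0, 8, 16, 24, 32 and 40 h time points.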
In the case of `NC(=O)NS(=O)(=O)c1ccc(N)cc1`, the “activity change” value is reported as -7.14% [at 35.3 µM, hits give high values]. For `C[C@@H]1C[C@H]2[C@@H]3CCC4=CC(=O)C=C[C@]4(C)[C@@]3(Cl)[C@@H](O)C[C@]2(C)[C@@]1(OC(=O)c1ccco1)C(=O)CCl`, the “activity change” value was -14.9% [at 35.3 µM, hits give high values]. In the case of `O=C(N/N=C/c1ccccc1O)c1ccncc1`, the “activity change” value is reported as 3.57% [at 35.3 µM, hits give high values]. In the case of `O=C(Nc1cccc([N+](=O)[O-])c1)c1cc2ccccc2cc1O`, the “activity change” value is reported as 3.09%. In the case of `C/C(=C(/OCCOc1ccc(Cl)cc1)c1ccc(Cl)cc1Cl)n1ccnc1`, the “activity change” value is reported as -10.3% [at 35.3 µM, hits give high values]. For `CN(C)c1ccc(C2(c3ccc(N(C)C)cc3)OC(=O)c3cc(N(C)C)ccc32)cc1`, the “activity change” value was 15.3%. For `Cn1cc(C(=O)[C@@H]2CCc3nc[nH]c3C2)c2ccccc21`, the “activity change” value was 0.251% [at 35.3 µM, hits give high values]. In the case of `Clc1ccc(C(Cn2ccnc2)OCc2ccc(Sc3ccccc3)cc2)c(Cl)c1` (stereo not drawn), the “activity change” value is reported as -6.94% [at 35.3 µM, hits give high values]. With `NNc1nc(-c2ccc([N+](=O)[O-])cc2)cs1` the “activity change” value was -10.3%. In the case of `CCCCCOC(=O)CCCC`, the “activity change” value is reported as 4.47%. In the case of `CC1=C(C(=O)OC(C)C)C(c2cccc([N+](=O)[O-])c2)C(C(=O)OC2CN(C(c3ccccc3)c3ccccc3)C2)=C(N)N1` (stereo not drawn), the “activity change” value is reported as 0.839% [at 35.3 µM, hits give high values]. In the case of `CCC(N)(CO)CO`, the “activity change” value is reported as -7.48%. For `Cc1cccc(S(=O)(=O)O)c1C`, the “activity change” value was -17.5%. For `CCCC1O[C@@H]2C[C@H]3[C@@H]4CCC5=CC(=O)C=C[C@]5(C)[C@H]4[C@@H](O)C[C@]3(C)[C@]2(C(=O)CO)O1` (stereo partly drawn), the Potency was “inactive”. In the case of `Nc1ccccc1O`, the “activity change” value is reported as -0.0667%. For `C=CC(=O)OCC(CO)(COC(=O)C=C)COC(=O)C=C`, the Potency was “inactive”. For `O=C(NOCC1CC1)c1ccc(F)c(F)c1Nc1ccc(I)cc1Cl`, the “activity change” value was 1.84% [at 35.3 µM, hits give high values]. With `Cc1ccc2oc(CN(Cc3ccccc3)C(=O)Nc3c(F)cc(F)cc3F)c(-c3ccc(Cl)cc3)c2c1` the “activity change” value was -0.378%.
